In PubChem BioAssay (NCATS):
Several values for one entry are separate records, joined by “and”; a condition that tells them apart may be missing. Identical values can stand only once. Inconclusive results are not listed. A call without a number means that no potency is given here. Activity calls are given as the source filed them. Unless noted, the call rests on the fitted dose curve; in most records, active means well fitted curve in either direction with a large enough effect (not every such curve was filed as active); inconclusive means small, poorly fitted or top-dose-only effect, or another doubt; inactive means flat fitted curve, though single readings scatter.

System: HIV-1 nucleocapsid protein NCp7 (binding to TG oligonucleotide)
Experiment: HIV Nucleocapsid (AID 346; call rule not given here;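 further: potency means the concentration at half of the fitted maximal effect; potency is for inhibitors that block NC binding and lower polarization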)
Settings: HIV-1 NC / fluorescein-TGTGTGTG probe, fluorescence polarization
In short: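 Fluorescence polarization binding of 100 nM HIV-1 NC to 10 nM fluorescein-labelled TG4xF oligonucleotide. Buffer was Hepes pH 7.5 with 250mM NaCl, 1uM ZnCl2, TCEP and 2-mercaptoethanol. Compounds were incubated 1 hr at room temperature before the read.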

SMILES	Potency
c1cnc(N2CCC3(CCNCC3)CC2)nc1	> 20 µM (inactive)
c1cc(N2CCCC3(CCNCC3)C2)ccn1	> 20 µM (inactive)
c1ccc(N2CC[C@@]3(CCCNC3)C2)cc1	> 20 µM (inactive)

Target: Lysosomal acid glucosylceramidase (Homo sapiens) (UniProt P04062)
Sequence (P04062 whole entry, looked up): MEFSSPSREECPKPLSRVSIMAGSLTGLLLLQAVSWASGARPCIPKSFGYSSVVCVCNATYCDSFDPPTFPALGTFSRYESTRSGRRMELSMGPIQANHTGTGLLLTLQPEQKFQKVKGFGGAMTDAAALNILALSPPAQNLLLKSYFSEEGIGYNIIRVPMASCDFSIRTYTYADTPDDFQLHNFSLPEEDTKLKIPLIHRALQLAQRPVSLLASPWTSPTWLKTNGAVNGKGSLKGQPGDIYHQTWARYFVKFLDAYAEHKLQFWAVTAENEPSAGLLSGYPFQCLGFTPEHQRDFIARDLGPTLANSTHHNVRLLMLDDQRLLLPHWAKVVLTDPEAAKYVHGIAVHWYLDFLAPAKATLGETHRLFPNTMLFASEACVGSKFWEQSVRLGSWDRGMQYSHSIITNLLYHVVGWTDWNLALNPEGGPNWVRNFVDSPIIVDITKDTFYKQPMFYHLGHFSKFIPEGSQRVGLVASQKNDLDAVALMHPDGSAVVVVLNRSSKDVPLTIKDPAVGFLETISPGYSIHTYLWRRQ
Experiment: Glucocerebrosidase-p2 (AID 348; in the data active means potency below about 10 µM; further: potency means the concentration at half of the fitted maximal effect)
Settings: purified GBA, blue fluorogenic substrate, 40 min
In short: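 Normal human glucocerebrosidase (0.2 nM) with blue fluorogenic substrate (80 uM final) in citrate/phosphate pH 5.9 with 10mM sodium taurocholate, 0.01% tween-20; 40 min RT, NaOH/glycine stop; fluorescence Ex 365/Em 440; AC50 from a titration from 0.6 nM upwards.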

SMILES	Potency
c1cnc(N2CCC3(CCNCC3)CC2)nc1	> 11.4 µM (inactive)
c1ccc(N2CCC3(CCNCC3)CC2)nc1	> 11.4 µM (inactive)
c1ccc(N2CCCC3(CCNCC3)C2)nc1	> 11.4 µM (inactive)
COc1ccc(NC(=O)N2CCCC3(CCN(C(=O)Oc4ccccc4)CC3)C2)cc1	> 11.4 µM (inactive)
c1cc(N2CCCC3(CCNCC3)C2)ccn1	> 11.4 µM (inactive)
c1ccc(N2CCCC3(CCNCC3)C2)cc1	> 11.4 µM (inactive)
c1cc(CN2CCCC3(CCNCC3)C2)ccn1	> 11.4 µM (inactive)
c1ccc(N2CC[C@@]3(CCCNC3)C2)cc1	> 11.4 µM (inactive)

System: not listed separately
Experiment: AP1 Signaling Pathway (AID 357);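 further: ME-180 reporter cells stimulated with EGF at its EC50 level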
Settings: ME-180 AP-1-bla reporter, EGF-induced, beta-lactamase ratio, 5 h; series mostly up to 17.2 µM
In short: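 Beta-lactamase reporter under AP-1 response element, ME-180 background. Stimulus: EC50 EGF. Compound exposure 5 h, 37 °C. Detection: CCF4, 2.5 h RT, 460/530 nm. Values: AC50 from titration.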

SMILES	outcome
c1cnc(N2CCC3(CCNCC3)CC2)nc1	inactive
c1ccc(N2CCC3(CCNCC3)CC2)nc1	inactive
c1ccc(N2CCCC3(CCNCC3)C2)nc1	inactive
COc1ccc(NC(=O)N2CCCC3(CCN(C(=O)Oc4ccccc4)CC3)C2)cc1	inactive
c1cc(N2CCCC3(CCNCC3)C2)ccn1	inactive
c1ccc(N2CCCC3(CCNCC3)C2)cc1	inactive
c1cc(CN2CCCC3(CCNCC3)C2)ccn1	inactive
c1ccc(N2CC[C@@]3(CCCNC3)C2)cc1	inactive

Target: Cytochrome P450 1A2 (Homo sapiens) (UniProt P05177)
Sequence (P05177 whole entry, looked up): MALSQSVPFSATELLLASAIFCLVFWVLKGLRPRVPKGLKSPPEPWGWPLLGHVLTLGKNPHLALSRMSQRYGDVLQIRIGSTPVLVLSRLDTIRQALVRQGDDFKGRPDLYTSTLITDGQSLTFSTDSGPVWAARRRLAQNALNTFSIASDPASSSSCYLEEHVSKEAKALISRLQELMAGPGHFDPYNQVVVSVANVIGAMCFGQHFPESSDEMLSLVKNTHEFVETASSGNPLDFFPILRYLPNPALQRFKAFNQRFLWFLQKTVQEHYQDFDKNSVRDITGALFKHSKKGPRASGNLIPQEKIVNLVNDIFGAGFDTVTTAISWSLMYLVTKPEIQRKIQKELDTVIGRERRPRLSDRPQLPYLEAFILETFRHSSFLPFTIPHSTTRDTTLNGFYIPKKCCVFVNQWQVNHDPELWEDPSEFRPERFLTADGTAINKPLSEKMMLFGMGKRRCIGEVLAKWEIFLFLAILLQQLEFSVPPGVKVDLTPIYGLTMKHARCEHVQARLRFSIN
Experiment: p450-cyp1a2 (AID 410; calls by dose curve; further: potency means the concentration at half of the fitted maximal effect)
Settings: recombinant CYP1A2, luciferin-ME demethylation, luminescence; series mostly up to 25.6 µM
In short: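 Read-out is luminescence from luciferin produced by CYP1A2 demethylation of Luciferin-ME (100uM, at Km). Detection reagent stopped the 60 min NADPH-dependent reaction; signals were normalized to 57 uM furafylline.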

SMILES	Potency
c1cnc(N2CCC3(CCNCC3)CC2)nc1	inactive
c1ccc(N2CCC3(CCNCC3)CC2)nc1	inactive
c1ccc(N2CCCC3(CCNCC3)C2)nc1	25.1 µM (active)
COc1ccc(NC(=O)N2CCCC3(CCN(C(=O)Oc4ccccc4)CC3)C2)cc1	12.6 µM (active)
c1cc(N2CCCC3(CCNCC3)C2)ccn1	inactive
c1ccc(N2CCCC3(CCNCC3)C2)cc1	inactive
c1cc(CN2CCCC3(CCNCC3)C2)ccn1	inactive
N#C/C(=C\c1ccc(O)c(O)c1)C(N)=S	12.6 µM (active) and 6.31 µM (active)
c1ccc(N2CC[C@@]3(CCCNC3)C2)cc1	39.8 µM (active)

System: not listed separately
Experiment: NFAT Signaling Pathway (AID 444);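 further: carbachol stimulus at about its EC50 of 1 µM final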
Settings: Jurkat NFAT-bla M1, carbachol, beta-lactamase ratio, 5 h; at 7.69 µM (top of the series)
In short: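 Jurkat cells with NFAT-driven β-lactamase reporter and co-expressed M1 receptor, stimulated with carbachol (final 1 uM, ~EC50), compound titration, 5 h at 37 °C. CCF4 loaded 1 h at RT; 460/530 nm ratio gave %activity and AC50.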

SMILES	activity change, negative = inhibition
c1ccc(N2CCCC3(CCNCC3)C2)nc1	-27% (inactive)
c1ccc(N2CCCC3(CCNCC3)C2)cc1	-13.8% (inactive)
c1cc(CN2CCCC3(CCNCC3)C2)ccn1	-14.6% (inactive)

System: not listed separately
Experiment: Stat Signaling Pathway (AID 446);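 further: ME-180 cervical cancer cells given 40 pM IL-6 alongside compound; SIE-controlled beta-lactamase reporter measured as 460/530 nm FRET emission ratio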
Settings: ME-180 (cervical carcinoma) SIE beta-lactamase reporter, IL-6 stimulated, 5 h; series mostly up to 17.2 µM
In short: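 FRET read-out (405 nm excitation, 460/530 nm emission) of a beta-lactamase reporter under a STAT-inducible element in ME-180 cervical carcinoma cells. Cells with compound receive 40 pM IL-6 for 5 h. Values are normalised to AC90 stimulation and AC90 JAK-inhibitor controls.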

SMILES	outcome
c1cnc(N2CCC3(CCNCC3)CC2)nc1	inactive
c1ccc(N2CCC3(CCNCC3)CC2)nc1	inactive
c1ccc(N2CCCC3(CCNCC3)C2)nc1	inactive
COc1ccc(NC(=O)N2CCCC3(CCN(C(=O)Oc4ccccc4)CC3)C2)cc1	inactive
c1cc(N2CCCC3(CCNCC3)C2)ccn1	inactive
c1ccc(N2CCCC3(CCNCC3)C2)cc1	inactive
c1cc(CN2CCCC3(CCNCC3)C2)ccn1	inactive
c1ccc(N2CC[C@@]3(CCCNC3)C2)cc1	inactive

Target: Glucocorticoid receptor (Homo sapiens) (UniProt P04150)
Sequence (P04150 whole entry, looked up): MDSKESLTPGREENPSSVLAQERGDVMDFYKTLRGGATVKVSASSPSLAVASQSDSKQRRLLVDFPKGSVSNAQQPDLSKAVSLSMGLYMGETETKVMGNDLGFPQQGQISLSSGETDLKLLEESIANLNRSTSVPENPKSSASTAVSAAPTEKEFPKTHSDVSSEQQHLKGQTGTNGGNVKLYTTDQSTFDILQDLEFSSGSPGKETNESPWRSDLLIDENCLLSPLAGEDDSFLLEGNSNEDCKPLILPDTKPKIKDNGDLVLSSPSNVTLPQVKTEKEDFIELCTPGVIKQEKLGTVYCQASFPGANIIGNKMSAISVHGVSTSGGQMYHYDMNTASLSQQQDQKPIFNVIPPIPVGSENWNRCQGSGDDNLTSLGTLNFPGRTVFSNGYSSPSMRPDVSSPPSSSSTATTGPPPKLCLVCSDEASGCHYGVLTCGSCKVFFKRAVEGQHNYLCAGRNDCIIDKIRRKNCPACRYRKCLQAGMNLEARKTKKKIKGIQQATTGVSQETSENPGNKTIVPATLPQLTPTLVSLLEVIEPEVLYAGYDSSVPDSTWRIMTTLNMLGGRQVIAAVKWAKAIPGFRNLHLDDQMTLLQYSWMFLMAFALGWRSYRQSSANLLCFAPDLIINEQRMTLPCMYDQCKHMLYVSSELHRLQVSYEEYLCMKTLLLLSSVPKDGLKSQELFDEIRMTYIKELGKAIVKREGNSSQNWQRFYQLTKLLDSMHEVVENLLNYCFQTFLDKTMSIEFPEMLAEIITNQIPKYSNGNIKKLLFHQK
Experiment: GR-EFC Redistribution (AID 451; calls by dose curve; further: potency means the concentration at half of the fitted maximal effect)
Settings: CHO-K1 GR-EFC translocation, beta-gal luminescence, 2 h
In short: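 CHO-K1 cells expressing nuclear EA and GR-ED fragments of b-gal; compounds titrated up to 46 uM final, 2 h at 37 C. GR nuclear translocation read as complemented b-gal luminescence after 1 h RT detection.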

SMILES	Potency
c1cnc(N2CCC3(CCNCC3)CC2)nc1	> 46 µM (inactive)
c1ccc(N2CCC3(CCNCC3)CC2)nc1	> 46 µM (inactive)
c1ccc(N2CCCC3(CCNCC3)C2)nc1	> 46 µM (inactive)
COc1ccc(NC(=O)N2CCCC3(CCN(C(=O)Oc4ccccc4)CC3)C2)cc1	> 46 µM (inactive)
c1cc(N2CCCC3(CCNCC3)C2)ccn1	> 46 µM (inactive)
c1ccc(N2CCCC3(CCNCC3)C2)cc1	> 46 µM (inactive)
c1cc(CN2CCCC3(CCNCC3)C2)ccn1	> 46 µM (inactive)
N#C/C(=C\c1ccc(O)c(O)c1)C(N)=S	> 46 µM (inactive)
c1ccc(N2CC[C@@]3(CCCNC3)C2)cc1	> 46 µM (inactive)

Target: Mitogen-activated protein kinase 10 (Mus musculus) (UniProt Q61831)
Experiment: JNK3 AlphaScreen Assay (AID 530);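 further: kinase came from lysate of stimulated human HepG2 cells; signal reports phosphorylation of biotinylated GST-cJun 1-79 at Ser73 with 10 µM ATP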
Settings: JNK3 lysate, c-Jun phosphorylation; series mostly up to 57.1 µM
In short: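 HepG2 lysate (IL-1b/TNFa pre-activated) + biotin-GST-cJun 1-79 + anti-pSer73 cJun; cpd titration, 15 min RT; ATP 10 uM start; Tris pH 7.6, MgCl2, DTT, vanadate; beads in EDTA buffer; AlphaScreen.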

SMILES	outcome
c1ccc(N2CCC3(CCNCC3)CC2)nc1	inactive
c1ccc(N2CCCC3(CCNCC3)C2)nc1	inactive
c1cc(N2CCCC3(CCNCC3)C2)ccn1	inactive
c1ccc(N2CCCC3(CCNCC3)C2)cc1	inactive
c1cc(CN2CCCC3(CCNCC3)C2)ccn1	inactive
N#C/C(=C\c1ccc(O)c(O)c1)C(N)=S	inactive
c1ccc(N2CC[C@@]3(CCCNC3)C2)cc1	inactive

Target: 3',5'-cyclic-AMP phosphodiesterase 4B (Homo sapiens) (UniProt Q07343)
Sequence (Q07343 whole entry, looked up): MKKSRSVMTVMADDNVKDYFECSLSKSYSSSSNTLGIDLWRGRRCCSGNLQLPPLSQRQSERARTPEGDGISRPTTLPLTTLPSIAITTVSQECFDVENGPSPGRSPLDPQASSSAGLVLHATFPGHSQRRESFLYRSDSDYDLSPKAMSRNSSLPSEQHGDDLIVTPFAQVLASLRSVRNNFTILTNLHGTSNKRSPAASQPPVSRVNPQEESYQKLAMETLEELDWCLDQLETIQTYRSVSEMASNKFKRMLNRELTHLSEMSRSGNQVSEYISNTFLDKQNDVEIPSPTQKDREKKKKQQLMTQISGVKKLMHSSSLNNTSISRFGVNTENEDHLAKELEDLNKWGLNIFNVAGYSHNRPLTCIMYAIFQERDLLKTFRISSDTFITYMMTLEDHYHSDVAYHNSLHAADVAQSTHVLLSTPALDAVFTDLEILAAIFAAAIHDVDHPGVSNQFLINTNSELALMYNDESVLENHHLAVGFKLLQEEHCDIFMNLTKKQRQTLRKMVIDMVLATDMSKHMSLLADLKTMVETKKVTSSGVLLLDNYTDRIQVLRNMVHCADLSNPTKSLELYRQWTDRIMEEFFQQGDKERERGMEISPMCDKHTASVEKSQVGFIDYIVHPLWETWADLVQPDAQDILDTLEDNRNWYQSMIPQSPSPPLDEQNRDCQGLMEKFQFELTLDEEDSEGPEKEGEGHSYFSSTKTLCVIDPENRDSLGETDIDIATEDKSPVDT
Experiment: qHTS Assay for Inhibitors of PDE-IV (AID 607; active means well fitted activation curve with a large enough effect in the main read-out, with a control signal flat, not every such curve was filed as active)
Settings: HEK293 ACTOne CNG channel cells, membrane potential fluorescence; series mostly up to 22.9 µM
In short: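 Cell-based read-out of cAMP via a modified cyclic nucleotide-gated channel and membrane potential dye (535/590 nm) in HEK293 cells expressing PDE4 endogenously. Compounds tested up to 22.9 uM final; 100 uM RO 20-1724 reference.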

SMILES	Potency
c1cnc(N2CCC3(CCNCC3)CC2)nc1	inactive
c1ccc(N2CCC3(CCNCC3)CC2)nc1	inactive
COc1ccc(NC(=O)N2CCCC3(CCN(C(=O)Oc4ccccc4)CC3)C2)cc1	inactive
c1ccc(N2CCCC3(CCNCC3)C2)cc1	inactive
c1cc(CN2CCCC3(CCNCC3)C2)ccn1	inactive
N#C/C(=C\c1ccc(O)c(O)c1)C(N)=S	inactive
c1ccc(N2CC[C@@]3(CCCNC3)C2)cc1	inactive

Target: Cytochrome P450 3A4 (Homo sapiens) (UniProt P08684)
Sequence (P08684 whole entry, looked up): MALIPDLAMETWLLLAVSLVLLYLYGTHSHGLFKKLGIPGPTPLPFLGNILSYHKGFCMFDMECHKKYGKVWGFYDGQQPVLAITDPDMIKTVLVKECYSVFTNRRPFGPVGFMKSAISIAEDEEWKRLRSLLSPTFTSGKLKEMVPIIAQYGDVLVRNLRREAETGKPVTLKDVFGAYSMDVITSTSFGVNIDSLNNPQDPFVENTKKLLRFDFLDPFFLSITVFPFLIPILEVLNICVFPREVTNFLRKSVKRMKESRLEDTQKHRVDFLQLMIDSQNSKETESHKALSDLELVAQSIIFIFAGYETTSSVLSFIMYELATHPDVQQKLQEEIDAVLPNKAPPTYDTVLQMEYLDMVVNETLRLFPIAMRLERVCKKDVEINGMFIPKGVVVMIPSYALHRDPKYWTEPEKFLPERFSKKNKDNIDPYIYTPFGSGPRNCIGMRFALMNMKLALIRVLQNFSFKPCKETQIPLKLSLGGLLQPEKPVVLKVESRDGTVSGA
Experiment: qHTS Assay for Activators of Cytochrome P450 3A4 (AID 885; active means well fitted activation curve with a large enough effect; further: nearly all actives have a fitted effect of over 65% in size)
Settings: recombinant CYP3A4, Luciferin-PPXE luminescence, 60 min; series mostly up to 57.1 µM
In short: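 Luminescent readout of luciferin formed from 25 uM Luciferin-PPXE (KM level) by 20 nM CYP3A4 in 200 mM KPO4, with 60 min NADPH-driven reaction at room temperature after 10 min compound exposure. Ketoconazole (57 uM) defined 100% inhibition.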

SMILES	Potency
c1cnc(N2CCC3(CCNCC3)CC2)nc1	inactive
c1ccc(N2CCC3(CCNCC3)CC2)nc1	inactive
c1ccc(N2CCCC3(CCNCC3)C2)nc1	inactive
COc1ccc(NC(=O)N2CCCC3(CCN(C(=O)Oc4ccccc4)CC3)C2)cc1	inactive
c1cc(N2CCCC3(CCNCC3)C2)ccn1	inactive
c1ccc(N2CCCC3(CCNCC3)C2)cc1	inactive
c1cc(CN2CCCC3(CCNCC3)C2)ccn1	inactive
N#C/C(=C\c1ccc(O)c(O)c1)C(N)=S	inactive
c1ccc(N2CC[C@@]3(CCCNC3)C2)cc1	inactive
